# High-throughput results: PubChem, National Center for Advancing Translational Sciences (NCATS)
# LASV entry inh: inhibitors of Lassa virus binding or cell entry | Lassa virus pseudotype entry inhibition, cell reporter | Potency, µM (highest dose often 37.9 µM), for the others: top-dose activity change, negative = inhibition, actives largely listed as inhibitors | actives 1.2% (n = 300,000) | AID 540256; calls by dose curve; tested in HEK293 cells; also: potency is read from the fitted curve at half-maximal effect; % is scaled to controls: 0 for no effect and ±100 for the full control effect; nearly all actives have a fitted effect of over 50% in size
# MARV entry inh: inhibitors of Marburg virus binding or cell entry; Marburg virus pseudotyped entry inhibition, cell reporter; Potency, µM (highest dose often 37.8 µM), without a hit: at the top dose activity change, negative = inhibition, most hits filed as inhibitors; actives 1.8% (n = 300,000); calls by dose curve; tested in HEK293 cells; also: potency is read from the fitted curve at half-maximal effect; % is scaled to controls: 0 for no effect and ±100 for the full control effect
# Cycloheximide cs: counter-screen hit for Shiga toxin inhibitors, cycloheximide. cell reporter, cycloheximide protein synthesis inhibition counterscreen. max response, %. actives 12% (n = 300,000); in the data active = max response mostly above about 13%, no sharp cut-off; inactive = mostly below about 14%; also: read at 38.3 µM for the half of the compounds with a filed dose; 0% is about no effect
# Shiga toxin inh: blocks Shiga toxin action in Vero cells; inhibition, % at 38.7 µM; actives 9.2% (n = 290,000); Vero cells, Shiga toxin protein synthesis inhibition reporter; in the data active = inhibition mostly above about 28%, no sharp cut-off; inactive = mostly below about 43%; also: 0% is about no effect
# * marks the source's active call; other numbers are inactive results; ? = inconclusive; . = not tested or not shown; [ ] = remark or other dose. Rows were chosen to be rich in hits. Some 12% of all compounds tested hit in one or more screens of this group.
SMILES,LASV entry inh,MARV entry inh,Cycloheximide cs,Shiga toxin inh
COc1cc(C(=O)NCC(=O)N/N=C/c2ccc(OC(=O)c3ccco3)cc2)cc(OC)c1OC,2%,-5%[14.2 µM],-4,-7
COc1ccc(Cl)cc1NC(=O)CC1S/C(=N/N=C2CCCCCC2)NC1=O (centres undefined),.,.,7,7
Cc1cc(C(=O)c2ccccc2)c(NC(=O)CCl)s1,-16%,1µM*,-2,-15
COc1ccc(O)c(C(=O)CC(=O)c2ccccc2)c1,.,.,43*,88
CC1CC(=O)c2cnc(Nc3cccc(C(F)(F)F)c3)nc2C1 (centres undefined),7%,-3%,18,64
Clc1ccc(/C=N/Nc2nn[nH]n2)cc1,2%,-9%,-3,-3
COc1ccc(NC(=O)CSc2nc3ccccc3n2-c2ccccc2)c([N+](=O)[O-])c1,?,12µM*,-4,0
COc1cc(CN(C(=O)COc2ccc(C)c(C)c2)c2ccccn2)cc(OC)c1OC,-24%[46.1 µM],-2%[46.1 µM],.,.
COC(=O)C1(C)C2CC(C)C(c3ccccc32)N1C(=O)C(F)(F)F (centres undefined),?,-9%[14.2 µM],.,.
Cc1cccc(NC(=O)c2ccc(NCC3CCCO3)c([N+](=O)[O-])c2)n1 (centres undefined),?,-12%,19*,68*
CN1CCN(c2cc(N3CCCC3)c([N+](=O)[O-])cc2F)CC1,3%,11%[46.1 µM],2,-6
CCN=c1scc(C)n1/N=C/c1cc(Br)c(O)c(OC)c1,?,?,14*,37
Cc1cc(C)c2c(n1)sc1c(=O)n(-c3ccccc3C(F)(F)F)nnc12,15%[46.1 µM],1%[46.1 µM],.,.
Cc1ccc(/C=C(\C#N)C(=O)Nc2ccccn2)o1,?,?,28*,58
O=C(O)c1cccc(N/N=C/c2ccc(-c3ccccc3)cc2)c1,8.9µM*,?,67*,191*
CC(C(=O)Nc1ccc(Br)cc1C(=O)c1ccccc1)N1CCCCC1 (centres undefined),6%,?,4,-26
O=C(Nc1ccccc1)O/N=C/c1ccccc1Cl,7%,4%,54*,64*
O=C1C=C(Nc2ccccc2)c2ccccc2C1=O,7.1µM*,?,9,15
CCOC(=O)C1(Cc2cccc(F)c2)CCN(C(=O)Cn2cnnn2)CC1,.,.,2,16
Nc1ccc(Cc2ccc(N)c(O)c2)cc1O,1%,13%[14.2 µM],23,43*
O=C(N/N=C/c1sc(=O)n(-c2ccccc2)c1Cl)c1ccncc1,3%,?,20*,67*
COc1cccc(OC)c1C(=O)Oc1ccc2c(c1)O/C(=C\c1ccncc1)C2=O,5%,7.1µM*,-2,-6
CCc1ccc(Nc2cnn(-c3nc4ccccc4s3)c(=O)c2Cl)cc1,-15%,1%,71*,84*
COc1ccccc1C(=O)N/C(=C\c1ccccc1)C(=O)NCc1ccco1,?,-1%,1,11
CN(C)CCCNC(=O)COc1ccc(Br)cc1Cl,-16%,?,1,-23
SMILES,LASV entry inh,MARV entry inh,Cycloheximide cs,Shiga toxin inh
COc1ccc(C2C(O)C(c3c[nH]c4ccccc34)=NN2C(=O)CCl)cc1 (centres undefined),?,3.2µM*,8,-6
CCN(CC(=O)Nc1ccc(NC(C)=O)cc1)C(=O)CCCSc1nc2ccccc2[nH]1,27%,-4%[46.1 µM],.,.
COc1cc(NS(=O)(=O)c2ccc(N/C=C\C(=O)c3ccc(F)cc3)cc2)nc(OC)n1,-1%,?,71*,94*
O=C(NCc1ccc(Cl)c(Cl)c1)c1ccc2c(c1)OCO2,7%[46.1 µM],?,-1,-3
CCn1c(C)nc2cc(N)ccc21,.,.,35*,74
COc1ccc(-c2csc(Nc3ccc(S(N)(=O)=O)cc3)n2)cc1,?,-10%,7,14
O=C(CN1CCCCCC1)Nc1ccccc1[N+](=O)[O-],.,.,-2,.
CCc1ccc(CN(C)C(=O)c2cc(COc3ccc(-n4cncn4)cc3)on2)cc1,.,.,19*,45
Cc1nc(C)c(-c2csc(Nc3ccc(C(=O)O)c(O)c3)n2)s1,.,.,6,-5
Cc1cccc(NC(=O)CN2c3ccccc3S(=O)(=O)c3ccccc32)c1C,16%[46.1 µM],.,.,.
Cc1cccc(NC(=O)CCC(=O)c2cccs2)n1,8%,?,.,.
O=C(Cc1ccc(Cl)c(Cl)c1)OCC(=O)c1ccc[nH]1,2%,8%,3,17
c1ccc(C(c2ccccc2)c2nc(-c3cccnc3)no2)cc1,6%,-12%,-3,-4
CCC(CO)Nc1ncnc2c1cnn2-c1ccc(Cl)cc1 (centres undefined),.,.,40*,47
